ChEMBL document CHEMBL1961873, “Compounds: GSK PKIS; Assays: Nanosyn kinase panel” (2012)

Key:
[1] = target: Protein kinase C gamma type (Homo sapiens) (UniProt P05129); conditions: at 1 µM;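 further: each value is an averaged percent inhibition of the enzyme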
[2] = target: T1, Protein kinase C iota type (Homo sapiens) (UniProt P41743); conditions: at 0.1 µM
T1 sequence (whole entry): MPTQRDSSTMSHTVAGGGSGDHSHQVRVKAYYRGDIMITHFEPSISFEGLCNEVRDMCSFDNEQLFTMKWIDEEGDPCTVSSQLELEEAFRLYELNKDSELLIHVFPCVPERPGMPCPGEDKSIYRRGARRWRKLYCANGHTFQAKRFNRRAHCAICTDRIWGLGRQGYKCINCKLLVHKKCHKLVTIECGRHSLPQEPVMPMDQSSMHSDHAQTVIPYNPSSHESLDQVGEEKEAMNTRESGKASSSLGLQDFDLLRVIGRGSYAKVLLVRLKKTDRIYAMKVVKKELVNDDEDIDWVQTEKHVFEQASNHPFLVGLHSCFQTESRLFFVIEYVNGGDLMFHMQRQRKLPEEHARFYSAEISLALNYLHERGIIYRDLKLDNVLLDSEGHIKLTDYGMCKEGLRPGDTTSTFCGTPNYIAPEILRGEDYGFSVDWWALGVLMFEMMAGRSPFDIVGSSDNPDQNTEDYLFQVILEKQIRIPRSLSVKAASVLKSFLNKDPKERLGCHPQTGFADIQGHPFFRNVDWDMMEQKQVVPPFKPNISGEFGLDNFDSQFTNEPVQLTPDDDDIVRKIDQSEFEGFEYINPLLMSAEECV

[3] = target: T1, Protein kinase C iota type (Homo sapiens); conditions: at 1 µM
[4] = target: Protein kinase C theta type (Homo sapiens) (UniProt Q04759); conditions: at 0.1 µM
Chain of Protein kinase C theta type (Homo sapiens) (Q04759 whole entry, looked up): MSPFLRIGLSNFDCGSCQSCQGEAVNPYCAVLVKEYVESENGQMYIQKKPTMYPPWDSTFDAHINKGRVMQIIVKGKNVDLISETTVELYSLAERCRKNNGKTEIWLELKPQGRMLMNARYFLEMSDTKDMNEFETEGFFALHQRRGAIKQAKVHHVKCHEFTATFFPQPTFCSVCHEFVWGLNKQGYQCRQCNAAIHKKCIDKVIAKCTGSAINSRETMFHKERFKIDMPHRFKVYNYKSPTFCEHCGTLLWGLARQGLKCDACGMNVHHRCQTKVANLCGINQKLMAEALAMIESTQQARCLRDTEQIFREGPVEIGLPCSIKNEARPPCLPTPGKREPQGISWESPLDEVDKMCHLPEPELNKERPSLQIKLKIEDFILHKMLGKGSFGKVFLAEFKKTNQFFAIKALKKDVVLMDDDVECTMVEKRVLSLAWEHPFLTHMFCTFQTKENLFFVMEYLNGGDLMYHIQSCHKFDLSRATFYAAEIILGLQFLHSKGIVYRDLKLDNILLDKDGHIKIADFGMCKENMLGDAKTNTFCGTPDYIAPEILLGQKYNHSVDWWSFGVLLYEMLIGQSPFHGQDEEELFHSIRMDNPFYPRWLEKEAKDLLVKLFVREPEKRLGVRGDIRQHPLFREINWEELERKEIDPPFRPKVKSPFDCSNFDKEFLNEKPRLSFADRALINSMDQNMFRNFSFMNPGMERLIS

[5] = target: Protein kinase C theta type (Homo sapiens) (UniProt Q04759); conditions: at 1 µM
[6] = target: Protein kinase C beta type (Homo sapiens) (UniProt P05771); conditions: at 0.1 µM
Chain of Protein kinase C beta type (Homo sapiens) (P05771 2-671 limits assumed): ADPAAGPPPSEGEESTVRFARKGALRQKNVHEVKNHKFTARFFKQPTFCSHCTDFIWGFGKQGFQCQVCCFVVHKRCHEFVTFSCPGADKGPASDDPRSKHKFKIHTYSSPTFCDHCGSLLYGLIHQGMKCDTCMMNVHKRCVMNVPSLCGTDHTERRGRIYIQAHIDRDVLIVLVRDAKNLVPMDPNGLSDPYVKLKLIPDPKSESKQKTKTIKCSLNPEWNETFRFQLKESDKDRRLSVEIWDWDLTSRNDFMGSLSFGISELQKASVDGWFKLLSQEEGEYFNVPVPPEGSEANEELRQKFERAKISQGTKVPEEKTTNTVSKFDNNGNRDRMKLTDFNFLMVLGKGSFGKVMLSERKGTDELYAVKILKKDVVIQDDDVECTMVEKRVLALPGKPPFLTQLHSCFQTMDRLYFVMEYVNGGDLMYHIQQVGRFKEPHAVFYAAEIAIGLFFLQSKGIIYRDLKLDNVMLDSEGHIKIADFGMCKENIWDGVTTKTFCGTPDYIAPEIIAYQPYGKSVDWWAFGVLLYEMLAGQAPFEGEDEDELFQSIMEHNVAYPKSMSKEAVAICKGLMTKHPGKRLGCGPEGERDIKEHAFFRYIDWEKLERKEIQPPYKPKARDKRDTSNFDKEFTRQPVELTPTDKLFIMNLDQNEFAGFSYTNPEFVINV

[7] = target: Protein kinase C beta type (Homo sapiens) (UniProt P05771); conditions: at 1 µM
[8] = target: T2, Serine/threonine-protein kinase D1 (Homo sapiens) (UniProt Q15139); conditions: at 0.1 µM
T2 sequence (whole entry): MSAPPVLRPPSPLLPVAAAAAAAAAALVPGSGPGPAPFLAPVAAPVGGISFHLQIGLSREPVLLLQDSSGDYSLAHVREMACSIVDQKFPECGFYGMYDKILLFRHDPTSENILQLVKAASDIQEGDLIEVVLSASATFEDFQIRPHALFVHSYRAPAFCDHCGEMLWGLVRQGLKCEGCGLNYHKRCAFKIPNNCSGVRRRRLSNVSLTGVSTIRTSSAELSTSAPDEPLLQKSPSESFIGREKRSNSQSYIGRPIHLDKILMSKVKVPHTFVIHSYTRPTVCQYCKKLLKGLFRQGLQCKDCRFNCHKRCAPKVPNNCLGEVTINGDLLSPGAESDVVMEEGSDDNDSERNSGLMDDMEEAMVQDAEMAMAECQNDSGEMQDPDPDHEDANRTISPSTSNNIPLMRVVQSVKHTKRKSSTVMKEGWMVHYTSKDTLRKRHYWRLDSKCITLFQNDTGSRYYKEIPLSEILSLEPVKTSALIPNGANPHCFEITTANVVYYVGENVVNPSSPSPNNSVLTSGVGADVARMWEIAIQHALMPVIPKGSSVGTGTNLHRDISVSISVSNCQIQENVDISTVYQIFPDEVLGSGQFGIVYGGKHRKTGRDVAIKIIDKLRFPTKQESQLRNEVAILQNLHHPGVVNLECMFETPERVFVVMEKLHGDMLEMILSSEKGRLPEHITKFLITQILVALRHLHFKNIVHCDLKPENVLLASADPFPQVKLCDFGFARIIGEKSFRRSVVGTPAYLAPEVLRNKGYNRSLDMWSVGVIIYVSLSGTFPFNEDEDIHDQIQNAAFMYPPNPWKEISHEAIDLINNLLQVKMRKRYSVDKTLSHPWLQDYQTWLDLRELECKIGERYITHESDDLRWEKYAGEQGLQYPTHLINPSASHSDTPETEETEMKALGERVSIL

[9] = target: T2, Serine/threonine-protein kinase D1 (Homo sapiens); conditions: at 1 µM
[10] = target: T3, Serine/threonine-protein kinase D2 (Homo sapiens) (UniProt Q9BZL6); conditions: at 0.1 µM
T3 sequence (whole entry): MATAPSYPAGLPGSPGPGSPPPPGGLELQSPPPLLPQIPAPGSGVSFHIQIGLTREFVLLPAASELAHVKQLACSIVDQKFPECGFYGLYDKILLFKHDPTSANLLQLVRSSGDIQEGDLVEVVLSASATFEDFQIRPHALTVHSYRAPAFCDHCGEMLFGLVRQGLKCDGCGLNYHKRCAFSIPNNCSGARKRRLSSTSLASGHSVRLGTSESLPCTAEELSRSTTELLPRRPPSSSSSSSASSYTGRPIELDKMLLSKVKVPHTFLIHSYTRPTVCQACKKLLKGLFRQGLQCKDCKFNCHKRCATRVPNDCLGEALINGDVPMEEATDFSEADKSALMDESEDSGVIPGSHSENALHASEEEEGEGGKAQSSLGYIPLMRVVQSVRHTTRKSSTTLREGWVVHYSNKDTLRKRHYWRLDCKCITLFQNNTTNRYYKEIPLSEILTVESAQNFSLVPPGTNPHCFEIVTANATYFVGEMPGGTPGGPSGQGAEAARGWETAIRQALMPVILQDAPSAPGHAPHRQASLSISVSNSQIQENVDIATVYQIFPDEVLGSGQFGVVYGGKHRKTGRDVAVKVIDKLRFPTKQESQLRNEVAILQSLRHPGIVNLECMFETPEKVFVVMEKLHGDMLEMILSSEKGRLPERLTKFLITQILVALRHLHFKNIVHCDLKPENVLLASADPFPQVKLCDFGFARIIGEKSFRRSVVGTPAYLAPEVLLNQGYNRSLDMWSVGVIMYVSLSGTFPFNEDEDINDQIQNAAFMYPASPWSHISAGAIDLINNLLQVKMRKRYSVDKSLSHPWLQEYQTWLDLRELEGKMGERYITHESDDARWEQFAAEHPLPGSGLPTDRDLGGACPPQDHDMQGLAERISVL

[11] = target: T3, Serine/threonine-protein kinase D2 (Homo sapiens); conditions: at 1 µM
[12] = target: T4, Serine/threonine-protein kinase D3 (Homo sapiens) (UniProt O94806); conditions: at 0.1 µM
T4 sequence (whole entry): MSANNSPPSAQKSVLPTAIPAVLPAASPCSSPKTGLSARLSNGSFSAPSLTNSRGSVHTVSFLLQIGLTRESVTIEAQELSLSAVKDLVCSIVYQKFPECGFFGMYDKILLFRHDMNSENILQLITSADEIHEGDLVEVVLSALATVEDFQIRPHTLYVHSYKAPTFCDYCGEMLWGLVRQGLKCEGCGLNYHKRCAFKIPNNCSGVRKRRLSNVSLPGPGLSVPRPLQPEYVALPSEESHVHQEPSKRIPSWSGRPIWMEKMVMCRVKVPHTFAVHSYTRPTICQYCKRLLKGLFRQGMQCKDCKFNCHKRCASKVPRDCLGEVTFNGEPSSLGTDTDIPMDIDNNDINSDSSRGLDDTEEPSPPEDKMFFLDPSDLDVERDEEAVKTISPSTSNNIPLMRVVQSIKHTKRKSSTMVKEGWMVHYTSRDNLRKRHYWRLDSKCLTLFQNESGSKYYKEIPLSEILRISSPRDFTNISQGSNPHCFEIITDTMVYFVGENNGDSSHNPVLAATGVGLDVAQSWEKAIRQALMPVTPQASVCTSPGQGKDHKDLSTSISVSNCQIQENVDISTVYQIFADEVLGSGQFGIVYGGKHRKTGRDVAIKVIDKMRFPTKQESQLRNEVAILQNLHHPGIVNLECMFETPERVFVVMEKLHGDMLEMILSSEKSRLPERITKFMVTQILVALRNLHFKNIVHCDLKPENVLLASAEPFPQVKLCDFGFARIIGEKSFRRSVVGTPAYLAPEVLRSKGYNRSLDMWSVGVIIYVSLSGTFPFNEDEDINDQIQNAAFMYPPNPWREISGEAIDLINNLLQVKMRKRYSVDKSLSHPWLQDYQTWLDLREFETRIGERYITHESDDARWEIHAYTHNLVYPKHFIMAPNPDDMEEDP

[13] = target: T4, Serine/threonine-protein kinase D3 (Homo sapiens); conditions: at 1 µM
[14] = target: T5, cGMP-dependent protein kinase 1 (Homo sapiens) (UniProt Q13976); conditions: at 0.1 µM
T5 sequence (whole entry): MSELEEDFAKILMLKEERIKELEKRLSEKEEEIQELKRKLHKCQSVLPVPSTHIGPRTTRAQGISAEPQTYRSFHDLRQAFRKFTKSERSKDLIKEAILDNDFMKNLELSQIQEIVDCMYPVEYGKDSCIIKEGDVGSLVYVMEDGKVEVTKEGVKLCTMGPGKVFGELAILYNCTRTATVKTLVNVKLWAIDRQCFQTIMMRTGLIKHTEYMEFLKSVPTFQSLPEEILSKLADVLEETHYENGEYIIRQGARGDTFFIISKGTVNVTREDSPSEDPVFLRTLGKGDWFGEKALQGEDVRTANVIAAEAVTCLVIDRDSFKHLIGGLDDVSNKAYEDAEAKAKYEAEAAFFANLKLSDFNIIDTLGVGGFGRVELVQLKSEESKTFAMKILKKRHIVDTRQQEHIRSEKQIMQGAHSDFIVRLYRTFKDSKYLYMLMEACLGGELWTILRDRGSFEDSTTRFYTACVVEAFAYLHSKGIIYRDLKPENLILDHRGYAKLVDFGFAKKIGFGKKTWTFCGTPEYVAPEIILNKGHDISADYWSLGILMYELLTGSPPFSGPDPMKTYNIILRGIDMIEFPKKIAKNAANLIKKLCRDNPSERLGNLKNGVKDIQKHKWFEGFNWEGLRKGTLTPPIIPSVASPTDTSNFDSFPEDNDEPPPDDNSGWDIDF

[15] = target: T5, cGMP-dependent protein kinase 1 (Homo sapiens); conditions: at 1 µM
[16] = target: T6, cGMP-dependent protein kinase 2 (Homo sapiens) (UniProt Q13237); conditions: at 0.1 µM
T6 sequence (whole entry): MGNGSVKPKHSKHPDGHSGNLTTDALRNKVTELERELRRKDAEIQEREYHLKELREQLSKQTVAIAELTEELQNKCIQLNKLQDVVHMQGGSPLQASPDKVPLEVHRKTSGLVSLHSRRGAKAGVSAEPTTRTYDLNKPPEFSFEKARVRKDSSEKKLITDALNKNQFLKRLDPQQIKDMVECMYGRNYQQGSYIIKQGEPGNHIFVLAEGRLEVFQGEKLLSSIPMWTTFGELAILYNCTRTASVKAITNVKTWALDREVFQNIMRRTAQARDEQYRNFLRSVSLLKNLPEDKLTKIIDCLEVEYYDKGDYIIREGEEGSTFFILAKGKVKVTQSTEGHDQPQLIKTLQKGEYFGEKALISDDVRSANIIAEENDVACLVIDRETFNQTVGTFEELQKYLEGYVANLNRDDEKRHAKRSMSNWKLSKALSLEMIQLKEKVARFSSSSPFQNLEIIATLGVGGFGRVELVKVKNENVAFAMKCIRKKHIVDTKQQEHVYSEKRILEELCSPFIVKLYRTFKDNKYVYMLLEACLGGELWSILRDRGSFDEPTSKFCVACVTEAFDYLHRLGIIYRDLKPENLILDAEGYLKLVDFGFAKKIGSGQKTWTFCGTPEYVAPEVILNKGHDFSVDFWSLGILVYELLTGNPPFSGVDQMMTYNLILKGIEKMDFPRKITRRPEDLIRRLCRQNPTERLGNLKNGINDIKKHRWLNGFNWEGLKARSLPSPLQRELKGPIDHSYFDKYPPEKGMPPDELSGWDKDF

[17] = target: T6, cGMP-dependent protein kinase 2 (Homo sapiens); conditions: at 1 µM
[18] = target: T7, cAMP-dependent protein kinase catalytic subunit PRKX (Homo sapiens) (UniProt P51817); conditions: at 0.1 µM
T7 sequence (whole entry): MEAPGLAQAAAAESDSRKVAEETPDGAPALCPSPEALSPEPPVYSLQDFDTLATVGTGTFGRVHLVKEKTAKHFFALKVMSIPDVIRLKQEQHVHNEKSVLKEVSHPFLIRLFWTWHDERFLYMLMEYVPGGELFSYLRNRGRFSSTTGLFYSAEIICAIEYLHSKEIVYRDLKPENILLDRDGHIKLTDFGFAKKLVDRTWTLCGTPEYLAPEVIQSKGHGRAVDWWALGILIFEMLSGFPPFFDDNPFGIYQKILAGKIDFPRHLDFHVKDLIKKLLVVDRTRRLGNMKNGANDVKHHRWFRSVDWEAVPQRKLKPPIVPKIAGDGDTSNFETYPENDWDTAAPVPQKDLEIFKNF

[19] = target: T7, cAMP-dependent protein kinase catalytic subunit PRKX (Homo sapiens); conditions: at 1 µM
[20] = target: Rho-associated protein kinase 1 (Homo sapiens) (UniProt Q13464); conditions: at 0.1 µM;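 further: values are mean percent inhibition of ROCK1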
Chain of Rho-associated protein kinase 1 (Homo sapiens) (Q13464 2-1354 limits assumed): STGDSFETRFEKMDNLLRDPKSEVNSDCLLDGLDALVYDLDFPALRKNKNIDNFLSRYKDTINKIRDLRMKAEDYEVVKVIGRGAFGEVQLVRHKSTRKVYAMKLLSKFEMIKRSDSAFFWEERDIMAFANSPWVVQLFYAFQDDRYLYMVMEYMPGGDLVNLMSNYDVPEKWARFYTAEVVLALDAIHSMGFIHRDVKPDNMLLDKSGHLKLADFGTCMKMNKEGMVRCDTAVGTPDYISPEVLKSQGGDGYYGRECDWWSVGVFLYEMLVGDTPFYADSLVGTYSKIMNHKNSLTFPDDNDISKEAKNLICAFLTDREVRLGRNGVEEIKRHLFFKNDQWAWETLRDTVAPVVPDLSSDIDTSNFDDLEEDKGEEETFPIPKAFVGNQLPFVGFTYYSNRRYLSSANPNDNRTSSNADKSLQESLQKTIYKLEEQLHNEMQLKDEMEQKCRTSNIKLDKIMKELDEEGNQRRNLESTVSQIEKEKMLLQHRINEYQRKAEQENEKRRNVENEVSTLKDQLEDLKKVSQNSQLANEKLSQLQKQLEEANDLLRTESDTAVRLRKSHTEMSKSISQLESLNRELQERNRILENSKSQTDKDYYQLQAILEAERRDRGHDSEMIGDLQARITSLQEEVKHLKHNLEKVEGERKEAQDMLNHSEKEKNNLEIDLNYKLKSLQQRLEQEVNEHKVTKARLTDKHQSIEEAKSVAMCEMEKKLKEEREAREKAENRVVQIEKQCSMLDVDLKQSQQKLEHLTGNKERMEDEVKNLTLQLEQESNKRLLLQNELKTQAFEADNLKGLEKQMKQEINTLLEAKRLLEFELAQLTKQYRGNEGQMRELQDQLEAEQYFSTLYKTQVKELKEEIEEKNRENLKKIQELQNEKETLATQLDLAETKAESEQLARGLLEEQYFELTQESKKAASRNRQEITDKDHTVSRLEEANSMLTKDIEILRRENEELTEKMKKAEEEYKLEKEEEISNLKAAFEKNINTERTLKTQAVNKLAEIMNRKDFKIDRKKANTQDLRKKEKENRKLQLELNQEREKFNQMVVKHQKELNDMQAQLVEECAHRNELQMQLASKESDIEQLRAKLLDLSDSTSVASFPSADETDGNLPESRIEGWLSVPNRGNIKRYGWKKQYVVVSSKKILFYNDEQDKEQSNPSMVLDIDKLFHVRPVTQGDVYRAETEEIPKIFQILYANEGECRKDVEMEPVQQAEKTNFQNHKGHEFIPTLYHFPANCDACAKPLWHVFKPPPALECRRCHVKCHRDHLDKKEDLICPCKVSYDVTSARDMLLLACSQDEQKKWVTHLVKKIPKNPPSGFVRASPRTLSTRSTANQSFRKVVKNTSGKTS

SMILES | inhibition [1] [%] | inhibition [2] [%] | inhibition [3] [%] | inhibition [4] [%] | inhibition [5] [%] | inhibition [6] [%] | inhibition [7] [%] | inhibition [8] [%] | inhibition [9] [%] | inhibition [10] [%] | inhibition [11] [%] | inhibition [12] [%] | inhibition [13] [%] | inhibition [14] [%] | inhibition [15] [%] | inhibition [16] [%] | inhibition [17] [%] | inhibition [18] [%] | inhibition [19] [%] | inhibition [20] [%]
COc1cc2ncn(-c3cc(OCCc4ccccc4)c(C(N)=O)s3)c2cc1OC | 1.47 | 1.14 | 1.71 | 0.51 | -0.63 | 0.9 | 1.22 | 2.65 | 5.06 | 3.79 | 4.84 | 3.76 | 4.36 | 2.33 | 4.13 | 1.3 | 2.13 | 0.24 | -4.15 | 0.26
COc1cc(Nc2ncc3c(C)nc(-c4cccc(C(F)(F)F)c4)n3n2)cc(OC)c1OC | 7.63 | 0.74 | 0.54 | 1.87 | 5.29 | 1.35 | 2.31 | 1.48 | 2.12 | 1.81 | 4.32 | 2.48 | 2.79 | 0.96 | 5.81 | 4.61 | 6.16 | 3 | 7.31 | -0.86
CCc1ccc(Oc2nccc(-c3c(-c4ccc(F)cc4)ncn3C3CCNCC3)n2)cc1 | 10.9 | 0.16 | 1.79 | 4 | 8.13 | 2.37 | 9.56 | 3.88 | 13 | 4.63 | 13.7 | 4.01 | 9.71 | 4.32 | 10.4 | 5.03 | 8.46 | 3.21 | 3.97 | 1.24
CS(=O)(=O)CCNCc1ccc(-c2ccc3ncnc(Nc4ccc(OCc5ccccc5)c(Br)c4)c3c2)o1 | -0.13 | 2.91 | 2.72 | 2.31 | 2.41 | 0.97 | 1.27 | 0.19 | -0.25 | 0.64 | -2.34 | -0.06 | -0.73 | 3.47 | 0.89 | 2.31 | 1.31 | 2.17 | 2.64 | 1.36
